In publication PMC7862700, “An all-to-all approach to the identification of sequence-specific readers for epigenetic DNA modifications on cytosine”:

Experiments:
Test in all cases: DAPPL (digital affinity profiling via proximity ligation, sequencing); 10 mM Tris-HCl pH 7.5, 50 mM NaCl, 1 mM DTT, 4% glycerol, room temperature, 30 min; GST-TFs on glutathione beads, 16-mer random dsDNA library, 0.1% formaldehyde crosslink after washing; high values mean tight binding
FEV = biological target: T1, FEV (Homo sapiens, UniProt Q99581 1-238); conditions: protein: recombinant; tags: N-terminal GST; dsDNA, one strand shown
T1 sequence: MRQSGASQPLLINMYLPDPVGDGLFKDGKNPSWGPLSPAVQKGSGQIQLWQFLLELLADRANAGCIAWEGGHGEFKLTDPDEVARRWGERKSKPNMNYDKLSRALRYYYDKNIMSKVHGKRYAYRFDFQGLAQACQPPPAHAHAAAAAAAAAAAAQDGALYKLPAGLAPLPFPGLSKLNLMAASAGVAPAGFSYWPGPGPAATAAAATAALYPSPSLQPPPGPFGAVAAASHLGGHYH
In short: (§1)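 Human transcription factors were made in yeast as GST fusions, captured on glutathione beads and barcoded with DNA. With a tag-only sample included, the pool was incubated with 200 nmole of a random double-stranded 16-mer DNA library in Tris/NaCl/DTT/glycerol buffer at room temperature for 30 min, then crosslinked with 0.1% formaldehyde after washing, ligated by proximity, amplified and sequenced. For binding signal, each hexamer's read frequency for a factor is divided by its frequency for the tag-only sample.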

ETV5 = ETV5 (Homo sapiens, UniProt P41161 1-510); conditions: protein: recombinant; tags: N-terminal GST; dsDNA, one strand shown
In short: as §1

HSF1 = HSF1 (Homo sapiens, UniProt Q00613 1-529); conditions: protein: recombinant; tags: N-terminal GST; chain copies: 3; dsDNA, one strand shown
In short: as §1

SPIC = biological target: T2, SPIC (Homo sapiens, UniProt Q8N5J4 1-248); conditions: protein: recombinant; tags: N-terminal GST; dsDNA, one strand shown
T2 sequence: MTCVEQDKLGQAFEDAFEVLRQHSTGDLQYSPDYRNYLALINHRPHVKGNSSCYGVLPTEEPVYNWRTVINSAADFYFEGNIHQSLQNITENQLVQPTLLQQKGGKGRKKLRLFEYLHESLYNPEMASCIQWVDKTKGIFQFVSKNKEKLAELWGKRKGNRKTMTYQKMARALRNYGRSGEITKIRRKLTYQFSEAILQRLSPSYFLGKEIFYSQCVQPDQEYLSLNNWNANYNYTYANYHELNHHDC
In short: as §1

ELF4 = ELF4 (Homo sapiens, UniProt Q99607 1-663); conditions: protein: recombinant; tags: N-terminal GST; dsDNA, one strand shown
In short: as §1

ELK4 = biological target: T3, ELK4 (Homo sapiens, UniProt P28324-2 1-405); conditions: protein: recombinant; tags: N-terminal GST; dsDNA, one strand shown
T3 sequence: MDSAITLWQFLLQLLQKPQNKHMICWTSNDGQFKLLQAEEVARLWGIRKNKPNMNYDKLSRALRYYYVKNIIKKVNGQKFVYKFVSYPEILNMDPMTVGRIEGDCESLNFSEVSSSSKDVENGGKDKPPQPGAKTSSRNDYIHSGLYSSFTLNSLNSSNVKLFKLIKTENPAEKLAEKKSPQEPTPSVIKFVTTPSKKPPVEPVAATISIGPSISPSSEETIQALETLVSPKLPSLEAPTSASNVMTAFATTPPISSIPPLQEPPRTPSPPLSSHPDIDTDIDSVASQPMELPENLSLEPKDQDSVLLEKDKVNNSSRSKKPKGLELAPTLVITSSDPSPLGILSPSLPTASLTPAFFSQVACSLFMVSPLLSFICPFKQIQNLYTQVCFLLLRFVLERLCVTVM
In short: as §1

ETV2 = biological target: T4, ETV2 (Homo sapiens, UniProt O00321 1-342); conditions: protein: recombinant; tags: N-terminal GST; dsDNA, one strand shown
T4 sequence: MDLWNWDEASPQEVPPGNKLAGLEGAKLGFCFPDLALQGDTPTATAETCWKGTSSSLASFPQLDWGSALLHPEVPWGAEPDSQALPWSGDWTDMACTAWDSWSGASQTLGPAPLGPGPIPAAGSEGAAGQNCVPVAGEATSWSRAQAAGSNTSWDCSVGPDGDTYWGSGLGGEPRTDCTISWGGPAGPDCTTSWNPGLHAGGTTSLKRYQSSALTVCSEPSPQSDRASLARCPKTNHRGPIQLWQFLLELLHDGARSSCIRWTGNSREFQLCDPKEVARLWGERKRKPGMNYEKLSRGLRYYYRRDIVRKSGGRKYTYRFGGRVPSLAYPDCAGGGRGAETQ
In short: as §1

ELF3 = biological target: T5, ELF3 (Homo sapiens, UniProt P78545 1-371); conditions: protein: recombinant; tags: N-terminal GST; dsDNA, one strand shown
T5 sequence: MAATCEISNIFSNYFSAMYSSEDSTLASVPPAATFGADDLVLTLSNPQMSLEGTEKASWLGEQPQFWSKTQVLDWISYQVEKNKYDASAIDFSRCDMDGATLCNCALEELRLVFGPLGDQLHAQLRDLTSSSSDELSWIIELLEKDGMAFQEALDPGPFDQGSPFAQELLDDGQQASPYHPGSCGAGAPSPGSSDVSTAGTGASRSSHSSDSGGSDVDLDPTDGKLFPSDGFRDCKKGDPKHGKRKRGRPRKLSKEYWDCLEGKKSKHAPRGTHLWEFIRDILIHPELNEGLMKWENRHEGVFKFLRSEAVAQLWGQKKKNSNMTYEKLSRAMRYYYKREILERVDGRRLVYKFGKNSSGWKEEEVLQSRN
In short: as §1

CRX = CRX (Homo sapiens, UniProt O43186 1-299); conditions: protein: recombinant; tags: N-terminal GST; dsDNA, one strand shown
In short: as §1

ETV1 = ETV1 (Homo sapiens, UniProt P50549 1-477); conditions: protein: recombinant; tags: N-terminal GST; dsDNA, one strand shown
In short: as §1

ERF = biological target: T6, ERF (Homo sapiens, UniProt P50548 1-548); conditions: protein: recombinant; tags: N-terminal GST; dsDNA, one strand shown
T6 sequence: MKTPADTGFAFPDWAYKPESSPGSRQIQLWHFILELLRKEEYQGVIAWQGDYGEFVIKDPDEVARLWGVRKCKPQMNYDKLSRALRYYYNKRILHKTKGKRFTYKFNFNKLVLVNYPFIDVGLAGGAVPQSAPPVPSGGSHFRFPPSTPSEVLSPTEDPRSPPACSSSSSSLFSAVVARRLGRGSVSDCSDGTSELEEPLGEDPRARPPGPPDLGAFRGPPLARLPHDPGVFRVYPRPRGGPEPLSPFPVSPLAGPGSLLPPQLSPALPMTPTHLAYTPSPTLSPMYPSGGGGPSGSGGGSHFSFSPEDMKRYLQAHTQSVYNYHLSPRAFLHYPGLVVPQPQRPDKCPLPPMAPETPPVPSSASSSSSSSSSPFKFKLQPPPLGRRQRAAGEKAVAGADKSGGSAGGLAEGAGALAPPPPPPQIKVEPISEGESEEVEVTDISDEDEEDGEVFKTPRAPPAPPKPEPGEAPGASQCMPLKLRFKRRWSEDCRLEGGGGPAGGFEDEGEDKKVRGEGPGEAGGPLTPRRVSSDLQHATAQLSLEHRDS
In short: as §1

ETV3L = biological target: T7, ETV3L (Homo sapiens, UniProt Q6ZN32 1-361); conditions: protein: recombinant; tags: N-terminal GST; dsDNA, one strand shown
T7 sequence: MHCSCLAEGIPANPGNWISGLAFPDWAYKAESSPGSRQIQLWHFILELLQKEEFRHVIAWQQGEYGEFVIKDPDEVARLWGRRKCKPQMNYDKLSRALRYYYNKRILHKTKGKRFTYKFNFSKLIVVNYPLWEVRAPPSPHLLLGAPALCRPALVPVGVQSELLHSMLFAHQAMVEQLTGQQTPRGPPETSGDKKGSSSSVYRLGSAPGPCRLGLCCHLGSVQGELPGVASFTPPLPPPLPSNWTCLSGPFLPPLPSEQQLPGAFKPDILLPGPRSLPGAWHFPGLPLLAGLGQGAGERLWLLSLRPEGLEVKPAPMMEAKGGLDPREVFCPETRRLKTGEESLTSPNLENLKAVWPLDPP
In short: as §1

ETS2 = biological target: T8, ETS2 (Homo sapiens, UniProt P15036 1-469); conditions: protein: recombinant; tags: N-terminal GST; dsDNA, one strand shown
T8 sequence: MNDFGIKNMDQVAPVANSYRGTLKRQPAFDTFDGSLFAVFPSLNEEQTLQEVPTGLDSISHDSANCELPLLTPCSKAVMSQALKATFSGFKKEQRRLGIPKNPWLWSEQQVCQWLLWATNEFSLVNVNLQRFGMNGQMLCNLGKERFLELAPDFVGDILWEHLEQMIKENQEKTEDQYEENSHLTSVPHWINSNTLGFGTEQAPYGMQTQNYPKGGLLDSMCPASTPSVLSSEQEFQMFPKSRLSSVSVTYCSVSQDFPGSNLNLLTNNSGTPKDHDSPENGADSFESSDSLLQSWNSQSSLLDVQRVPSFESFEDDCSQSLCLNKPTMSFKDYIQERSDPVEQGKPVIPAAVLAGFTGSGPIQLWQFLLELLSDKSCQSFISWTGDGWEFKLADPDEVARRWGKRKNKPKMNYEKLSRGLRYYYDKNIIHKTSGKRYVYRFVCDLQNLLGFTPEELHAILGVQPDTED
In short: as §1

SPDEF = biological target: T9, SPDEF (Homo sapiens, UniProt O95238 1-335); conditions: protein: recombinant; tags: N-terminal GST; dsDNA, one strand shown
T9 sequence: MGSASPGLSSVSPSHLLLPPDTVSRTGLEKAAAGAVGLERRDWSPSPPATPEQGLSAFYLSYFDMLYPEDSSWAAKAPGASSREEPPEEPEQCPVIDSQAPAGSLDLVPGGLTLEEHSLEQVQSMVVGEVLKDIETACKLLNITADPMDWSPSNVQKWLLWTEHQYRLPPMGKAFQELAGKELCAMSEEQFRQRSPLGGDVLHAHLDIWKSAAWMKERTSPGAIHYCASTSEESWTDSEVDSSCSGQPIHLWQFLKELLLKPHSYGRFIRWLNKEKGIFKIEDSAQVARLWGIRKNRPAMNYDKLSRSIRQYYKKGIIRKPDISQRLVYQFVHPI
In short: as §1

ETV7 = biological target: T10, ETV7 (Homo sapiens, UniProt Q9Y603 1-341); conditions: protein: recombinant; tags: N-terminal GST; dsDNA, one strand shown
T10 sequence: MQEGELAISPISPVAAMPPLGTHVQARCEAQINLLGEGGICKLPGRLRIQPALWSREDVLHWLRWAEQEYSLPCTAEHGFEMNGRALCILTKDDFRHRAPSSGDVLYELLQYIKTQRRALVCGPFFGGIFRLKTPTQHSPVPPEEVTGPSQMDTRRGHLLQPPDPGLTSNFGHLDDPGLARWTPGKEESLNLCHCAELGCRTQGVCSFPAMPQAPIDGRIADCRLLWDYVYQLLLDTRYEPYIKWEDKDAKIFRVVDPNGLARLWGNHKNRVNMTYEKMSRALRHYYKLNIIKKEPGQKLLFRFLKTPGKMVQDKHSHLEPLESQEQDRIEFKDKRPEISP
In short: as §1

ELF5 = biological target: T11, ELF5 (Homo sapiens, UniProt Q9UKW6-2 1-255); conditions: protein: recombinant; tags: N-terminal GST; dsDNA, one strand shown
T11 sequence: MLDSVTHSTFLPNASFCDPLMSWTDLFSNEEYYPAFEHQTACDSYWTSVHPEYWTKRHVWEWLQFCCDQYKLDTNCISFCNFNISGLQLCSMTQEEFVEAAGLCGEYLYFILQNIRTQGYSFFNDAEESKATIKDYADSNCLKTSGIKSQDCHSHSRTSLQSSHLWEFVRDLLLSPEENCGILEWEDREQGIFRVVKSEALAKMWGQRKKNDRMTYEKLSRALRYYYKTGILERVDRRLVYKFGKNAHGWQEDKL
In short: as §1

ETV3 = biological target: T12, ETV3 (Homo sapiens, UniProt P41162-2 1-143); conditions: protein: recombinant; tags: N-terminal GST; dsDNA, one strand shown
T12 sequence: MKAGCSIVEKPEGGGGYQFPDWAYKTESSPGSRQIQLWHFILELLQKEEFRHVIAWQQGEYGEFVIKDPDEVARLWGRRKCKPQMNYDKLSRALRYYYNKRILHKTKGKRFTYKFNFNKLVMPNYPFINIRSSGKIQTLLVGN
In short: as §1

ETV6 = ETV6 (Homo sapiens, UniProt P41212 1-452); conditions: protein: recombinant; tags: N-terminal GST; dsDNA, one strand shown
In short: as §1

Chain of HSF1 (Q00613 whole entry): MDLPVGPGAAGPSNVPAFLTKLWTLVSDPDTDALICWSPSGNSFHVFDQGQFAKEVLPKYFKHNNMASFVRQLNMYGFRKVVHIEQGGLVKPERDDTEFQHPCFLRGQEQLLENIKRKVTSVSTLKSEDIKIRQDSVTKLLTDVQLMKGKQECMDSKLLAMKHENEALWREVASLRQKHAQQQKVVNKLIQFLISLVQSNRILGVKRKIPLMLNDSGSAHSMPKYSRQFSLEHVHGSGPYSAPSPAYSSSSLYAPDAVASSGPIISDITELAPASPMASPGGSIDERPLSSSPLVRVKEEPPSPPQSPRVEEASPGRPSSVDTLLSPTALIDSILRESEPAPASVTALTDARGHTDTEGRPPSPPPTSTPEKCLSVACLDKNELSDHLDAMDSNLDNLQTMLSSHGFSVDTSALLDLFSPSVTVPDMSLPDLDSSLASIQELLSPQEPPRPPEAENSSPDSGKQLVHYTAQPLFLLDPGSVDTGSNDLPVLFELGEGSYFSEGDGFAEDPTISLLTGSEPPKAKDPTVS
Chain of ETV6 (P41212 whole entry): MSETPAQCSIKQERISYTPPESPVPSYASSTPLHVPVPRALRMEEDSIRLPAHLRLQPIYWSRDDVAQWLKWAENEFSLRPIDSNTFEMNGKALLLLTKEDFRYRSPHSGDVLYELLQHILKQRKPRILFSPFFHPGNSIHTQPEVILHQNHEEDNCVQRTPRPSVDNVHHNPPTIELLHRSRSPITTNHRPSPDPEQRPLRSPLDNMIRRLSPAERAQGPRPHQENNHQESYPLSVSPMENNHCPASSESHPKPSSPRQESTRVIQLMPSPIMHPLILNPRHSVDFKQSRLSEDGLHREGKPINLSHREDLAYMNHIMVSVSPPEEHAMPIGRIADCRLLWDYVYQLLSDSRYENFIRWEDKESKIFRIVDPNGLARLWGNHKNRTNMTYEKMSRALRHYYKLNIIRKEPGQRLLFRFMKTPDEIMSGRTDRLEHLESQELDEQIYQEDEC
Chain of ELF4 (Q99607 whole entry): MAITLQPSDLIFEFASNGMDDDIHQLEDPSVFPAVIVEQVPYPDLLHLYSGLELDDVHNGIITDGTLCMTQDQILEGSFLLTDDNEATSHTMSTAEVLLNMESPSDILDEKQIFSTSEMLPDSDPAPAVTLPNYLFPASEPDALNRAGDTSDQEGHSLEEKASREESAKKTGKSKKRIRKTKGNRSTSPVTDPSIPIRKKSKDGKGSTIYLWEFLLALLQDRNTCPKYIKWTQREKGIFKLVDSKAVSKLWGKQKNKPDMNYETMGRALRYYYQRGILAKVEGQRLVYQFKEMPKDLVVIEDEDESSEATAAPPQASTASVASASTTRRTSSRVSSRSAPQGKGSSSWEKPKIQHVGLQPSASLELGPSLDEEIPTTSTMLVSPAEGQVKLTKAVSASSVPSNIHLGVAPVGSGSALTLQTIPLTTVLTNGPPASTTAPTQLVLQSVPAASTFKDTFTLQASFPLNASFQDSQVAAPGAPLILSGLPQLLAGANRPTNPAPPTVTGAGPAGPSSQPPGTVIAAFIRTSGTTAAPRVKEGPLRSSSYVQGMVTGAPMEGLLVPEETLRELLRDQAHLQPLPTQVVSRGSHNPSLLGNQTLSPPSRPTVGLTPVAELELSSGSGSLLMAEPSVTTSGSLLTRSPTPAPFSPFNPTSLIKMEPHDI
Chain of CRX (O43186 whole entry): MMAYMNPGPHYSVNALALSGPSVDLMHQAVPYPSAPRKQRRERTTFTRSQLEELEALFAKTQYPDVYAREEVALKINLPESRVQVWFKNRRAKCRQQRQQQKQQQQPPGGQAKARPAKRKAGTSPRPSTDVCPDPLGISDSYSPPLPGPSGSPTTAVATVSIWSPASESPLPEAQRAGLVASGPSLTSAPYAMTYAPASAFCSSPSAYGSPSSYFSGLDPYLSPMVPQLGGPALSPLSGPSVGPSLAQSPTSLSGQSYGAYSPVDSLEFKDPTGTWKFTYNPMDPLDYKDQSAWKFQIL
Chain of ETV1 (P50549 whole entry): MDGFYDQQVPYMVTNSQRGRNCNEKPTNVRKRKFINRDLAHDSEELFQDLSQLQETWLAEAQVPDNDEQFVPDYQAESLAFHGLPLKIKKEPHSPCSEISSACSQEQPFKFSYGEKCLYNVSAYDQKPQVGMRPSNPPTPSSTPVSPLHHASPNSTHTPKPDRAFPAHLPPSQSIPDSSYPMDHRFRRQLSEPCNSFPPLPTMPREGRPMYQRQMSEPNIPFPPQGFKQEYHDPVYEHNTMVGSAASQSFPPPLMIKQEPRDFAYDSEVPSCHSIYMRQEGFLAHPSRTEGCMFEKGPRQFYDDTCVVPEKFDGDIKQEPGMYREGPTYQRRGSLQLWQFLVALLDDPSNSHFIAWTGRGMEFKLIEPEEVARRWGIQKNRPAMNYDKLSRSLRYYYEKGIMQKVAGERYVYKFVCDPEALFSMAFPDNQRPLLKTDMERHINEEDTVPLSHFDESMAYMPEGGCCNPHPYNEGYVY
Chain of ETV5 (P41161 whole entry): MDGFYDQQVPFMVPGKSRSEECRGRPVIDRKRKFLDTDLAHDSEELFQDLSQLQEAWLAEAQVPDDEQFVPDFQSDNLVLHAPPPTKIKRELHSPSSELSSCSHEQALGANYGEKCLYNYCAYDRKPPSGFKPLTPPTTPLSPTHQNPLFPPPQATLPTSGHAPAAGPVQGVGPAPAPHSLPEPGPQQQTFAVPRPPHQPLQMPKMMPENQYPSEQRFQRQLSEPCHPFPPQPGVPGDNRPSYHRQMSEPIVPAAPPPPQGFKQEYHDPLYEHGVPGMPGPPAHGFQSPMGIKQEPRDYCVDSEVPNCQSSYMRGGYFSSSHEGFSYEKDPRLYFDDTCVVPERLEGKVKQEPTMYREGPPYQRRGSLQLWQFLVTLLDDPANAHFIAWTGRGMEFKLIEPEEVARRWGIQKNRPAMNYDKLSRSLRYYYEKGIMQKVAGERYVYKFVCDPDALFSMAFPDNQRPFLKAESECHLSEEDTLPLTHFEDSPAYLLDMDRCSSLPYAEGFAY

In the case of GAAAAT, the binding signal (FEV) is reported as 1.07 fold enrichment (6-mer frequency, TF over GST control), the binding signal (ETV5) is reported as 1.16 fold enrichment (6-mer frequency, TF over GST control) and the binding signal (HSF1) is reported as 1.49 fold enrichment (6-mer frequency, TF over GST control). For the same sequence, the binding signal (SPIC) was 1.09 fold enrichment (6-mer frequency, TF over GST control), the binding signal (ELF4) was 1.14 fold enrichment (6-mer frequency, TF over GST control) and the binding signal (ELK4) was 1.01 fold enrichment (6-mer frequency, TF over GST control). The binding signal (ETV2) was 1.17 fold enrichment (6-mer frequency, TF over GST control), the binding signal (ELF3) was 1.09 fold enrichment (6-mer frequency, TF over GST control) and the binding signal (CRX) was 1.2 fold enrichment (6-mer frequency, TF over GST control). The binding signal (ETV1) was 1.02 fold enrichment (6-mer frequency, TF over GST control), the binding signal (ERF) was 1.18 fold enrichment (6-mer frequency, TF over GST control) and the binding signal (ETV3L) was 1.15 fold enrichment (6-mer frequency, TF over GST control). For the same sequence, the binding signal (ETS2) was 1.13 fold enrichment (6-mer frequency, TF over GST control), the binding signal (SPDEF) was 1.05 fold enrichment (6-mer frequency, TF over GST control) and the binding signal (ETV7) was 1.2 fold enrichment (6-mer frequency, TF over GST control). For the same sequence, the binding signal (ELF5) was 1.17 fold enrichment (6-mer frequency, TF over GST control), the binding signal (ETV3) was 1.07 fold enrichment (6-mer frequency, TF over GST control) and the binding signal (ETV6) was 1.19 fold enrichment (6-mer frequency, TF over GST control).
